TEAD-YAP inh: TEAD-YAP interaction inhibition. inhibition, % at 9.12 µM. actives 1.4% (n = 640,000). HEK-TIYL cells, TEAD-Gal4/YAP UAS-luciferase luminescence; in the data active = inhibition above about 32%;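 also: 0% = median of test compound wells and 100% = reference inhibitor wells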
MITF inh: human MITF inhibition, primary screen; O75030; AlphaScreen MITF homodimerization, bead proximity signal; inhibition, % at 2.6 µM; actives 0.91% (n = 650,000); AID 1259374; in the data active = inhibition above about 50%;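 also: 0% = vehicle wells with protein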
Target sequence (O75030 whole entry, looked up): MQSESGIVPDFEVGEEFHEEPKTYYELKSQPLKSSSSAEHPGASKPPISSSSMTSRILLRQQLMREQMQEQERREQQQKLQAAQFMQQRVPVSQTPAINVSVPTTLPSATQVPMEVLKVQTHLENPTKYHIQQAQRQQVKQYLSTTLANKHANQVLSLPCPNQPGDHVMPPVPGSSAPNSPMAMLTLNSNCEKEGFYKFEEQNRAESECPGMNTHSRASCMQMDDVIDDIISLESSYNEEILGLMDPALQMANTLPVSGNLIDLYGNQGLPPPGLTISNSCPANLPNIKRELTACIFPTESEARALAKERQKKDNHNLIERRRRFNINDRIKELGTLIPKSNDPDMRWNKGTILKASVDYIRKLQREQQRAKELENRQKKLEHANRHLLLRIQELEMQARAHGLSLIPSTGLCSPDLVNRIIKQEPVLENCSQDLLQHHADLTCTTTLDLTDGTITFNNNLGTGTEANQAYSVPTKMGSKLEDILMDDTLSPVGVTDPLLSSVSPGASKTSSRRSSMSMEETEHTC
GPR151 ag: activators of human GPR151; AID 1508602; Q8TDV0; PathHunter beta-arrestin GPR151 cells, luminescence; actives 1% (n = 650,000); activation, % at 11.2 µM; in the data active = activation above about 4.9%;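 also: 0% = median of compound wells and 100% = cells with positive control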
FBW7 act: human FBW7 E3 ligase activation, primary screen. AlphaScreen FBW7–phospho-cyclin E peptide binding, activator screen. actives 0.13% (n = 650,000). Q969H0. normalized activity (activation), % at 26.1 µM. AID 1259310; in the data active = normalized activity above about 1.9%;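 also: purified mutant Fbw7 with reduced substrate affinity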
GPR151 confirm: confirmation of human GPR151 activators. shares compounds with GPR151 ag. 6,700 tested, under 10 active. GPR151 PathHunter beta-arrestin cells, luminescence, 90 min; % of EA-reagent control over plate median. activation, % at 11.2 µM;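 active = mean percent activation across replicates above the confirmation screen cutoff of 4.91%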
GPR119 ag: GPR119 activation, counter-screen for GPR151 activators; activation, % at 11.2 µM; shares compounds with GPR151 ag; actives 0.3% (n = 6,700); GPR119 PathHunter beta-arrestin cells, luminescence, 90 min; 0 = compound-well median, 100 = enzyme-acceptor control;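 active = mean percent activation in the counterscreen above 29.09%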;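 also: counterscreen on off-target GPR119 to flag nonselective hits from the GPR151 activator screen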
* = called active by the depositor; · = not tested or not shown. Rows were chosen to be rich in hits. Some 3.5% of all compounds tested hit in one or more screens of this group.

SMILES	TEAD-YAP inh	MITF inh	GPR151 ag	FBW7 act	GPR151 confirm	GPR119 ag
COc1ccc(C)cc1NC(=O)c1sc2ncnc(N(C)c3ccccc3)c2c1C	10	2	-1	0	·	·
CCOc1ccc(NC(=O)CN2N=NC3C(=O)N(c4ccc(Cl)cc4)C(=O)C32)cc1 (configuration not stated)	8	2	5.7*	0	0	7
C=COCC(COC=C)(COC=C)COC=C	1	14	5.2*	0	1	1
Fc1cc(-c2nc(Nc3ccc(N4CCOCC4)cc3)ncc2F)cc(N2CCOCC2)c1	1	-2	1	0	·	·
COc1ccc(C2CC(=O)N3CN(Cc4ccccc4)CSC3=C2C#N)cc1 (configuration not stated)	6	8	5.8*	0	-1	-12
O=[N+]([O-])c1ccccc1/C=N/NS(=O)(=O)c1ccc(Cl)cc1	-4	21	14*	0	0	10
COc1ccc(Cn2c(=O)[nH]c3c(C(N)=O)nc(-c4ccc(C)c(C)c4)nc32)cc1	-11	1	5.0*	1	1	8
COc1cc(C(=O)N2CCN(c3ccc(Cl)cc3)CC2)cc(OC)c1OC	3	14	1	0	·	·
CC(=O)n1c(SCC(=O)Nc2ccc(C(C)C)cc2)nc2ccccc21	-11	-1	6.8*	0	0	13
Cc1ccc(OCC(=O)Nc2cccc(O)c2)cc1C	1	8	0	0	·	·
COc1ccc(C(=O)NCC2Cc3c(F)ccc(-c4nc(C)cnc4C)c3O2)c(OC)n1 (configuration not stated)	7	4	-1	0	·	·
Nc1nc(-c2nc3ccccc3s2)cs1	17	18	-6	0	·	·
Cc1cccc(NC(=O)/C(C#N)=C\c2ccccc2O)c1	-51	11	0	0	·	·
COC(=O)c1cc(NS(=O)(=O)c2ccc3ccccc3c2)ccc1Cl	3	1	5.0*	0	0	4
O=C(Cn1c(=O)oc2cc(Cl)ccc21)N1CCN(c2ccc(F)cc2)CC1	0	-3	2	0	·	·
Cc1cc(NC(=O)c2ccccc2)n(-c2nc3ccccc3[nH]2)n1	4	11	-2	0	·	·
CC1CCc2cc(F)ccc2N1S(=O)(=O)c1c(N)n(C)c(=O)n(C)c1=O (configuration not stated)	-6	-2	0	0	·	·
COc1ccc(NC(=O)/C=C/C(=O)O)cc1	-7	4	-2	0	·	·
CCc1ccc(Nc2nc(N3CCCC3)nc(N3CCCC3)n2)cc1	-4	-4	4.9*	0	2	7
COc1ccccc1NS(=O)(=O)c1ccc(CN2C(=O)c3cccnc3C2=O)cc1	11	11	7.3*	0	0	-4
N/C(=N\OC(=O)CCCN1C(=O)c2ccccc2C1=O)c1ccccn1	1	1	5.3*	0	2	1
CC(C)n1cnc2c(NCCO)nc(Nc3ccc(-n4ccnc4)cc3)nc21	-1	8	5.4*	0	-2	-10
O=C(Nc1ncc(Cc2cccc(C(F)(F)F)c2)s1)c1cccc([N+](=O)[O-])c1	-2	-11	5.1*	0	0	-6
CC(CCc1ccccc1)NC(=O)c1cnccn1 (configuration not stated)	-43	-2	-1	0	·	·
CCCOC(=O)CN1C(=O)C2C3c4ccccc4C(c4ccccc43)C2C1=O (configuration not stated)	4	16	5.0*	0	-1	-15
SMILES	TEAD-YAP inh	MITF inh	GPR151 ag	FBW7 act	GPR151 confirm	GPR119 ag
O=C(c1ccco1)N1C2CCC1CC(c1ccc(F)cc1)C2 (configuration not stated)	-6	-6	8.6*	0	0	2
O=C1N[C@@H](Cc2ccccc2)C(=O)N2CCN(C(=O)OCc3ccccc3)C[C@H]12	5	6	3	0	·	·
O=c1c2ccccc2ncn1CCOCCOc1cccc2ccccc12	0	9	1	0	·	·
Cc1cc(C)nc(SCC(=O)Nn2cnnc2)n1	2	-19	7.1*	0	0	-13
CCCn1c(=NC(=O)C(C)(C)C)c(C(=O)OCC)cc2c(=O)n3ccccc3nc21	7	-3	1	1	·	·
COCCN1C(=O)C(O)=C(C(=O)c2cc3ccccc3o2)C1c1cccc([N+](=O)[O-])c1 (configuration not stated)	8	10	5.7*	0	-1	-11
COc1ccc(-c2nc(NC(C)=O)sc2C)cc1OC	12	12	6.0*	0	-1	-8
O=C(Cc1ccc(F)cc1)Nc1ccc(-n2ncc3ccc(-c4nn[nH]n4)cc32)cc1	-7	3	5.0*	-1	0	4
CCOc1ccc(Nc2nc(N3CCOCC3)c3ccccc3n2)cc1	23	-1	1	0	·	·
Cc1cccc(-c2n[nH]c(=S)n2CC(=O)O)c1	3	7	7.2*	0	0	3
CCn1cc(CN2CCN(Cc3ccccc3C)C(CCO)C2)cn1 (configuration not stated)	-11	15	-1	0	·	·
CCn1c(C(=O)O)c(CC(=O)Nc2cc(Cl)ccc2OC)c2ccccc21	2	-1	5.4*	0	-1	-11
O=C1c2cccc3c([N+](=O)[O-])ccc(c23)C(=O)N1CCc1ccccc1	4	14	6.9*	0	0	1
O=C(COc1ccc(C(=O)NCCc2ccccc2)cc1)Nc1ccccc1F	2	13	28*	0	-1	-5
CCOC(=O)c1cccc2c3c([nH]c12)C(C(=O)OCC)CCC3 (configuration not stated)	-4	-9	5.0*	0	0	-6
CC(=O)C1=C(C)NC(SCC(N)=O)=C(C#N)C1c1cccc([N+](=O)[O-])c1 (configuration not stated)	0	13	9.3*	0	2	8
COc1ccc(-c2nc(N)c3ncn(-c4ccccc4)c3n2)cn1	-4	-3	0	0	·	·
Cc1c(C(=O)Nc2nc3ccccc3s2)cccc1[N+](=O)[O-]	-39	6	-1	0	·	·
COc1ccc(NS(=O)(=O)c2ccc(Br)cc2)c(OC)c1	6	7	-1	0	·	·
COCCNS(=O)(=O)c1ccc(Cl)c(C(F)(F)F)c1	5	3	8.8*	0	1	7
Cc1cc(C)n(-c2cc(NCCO)nc(C)n2)n1	2	-3	11*	0	0	-11
Cc1ccc(CNc2c(-c3ccccc3)c(=O)c2=O)cc1	-8	-1	-1	0	·	·
O=C(CSc1ccccc1)Nc1cc(Cl)ccc1O	7	-7	-2	0	·	·
Cn1cnnc1-c1ccc(Nc2nccc(-c3cccc(N4CCOCC4)c3)n2)cc1	28	18	2	0	·	·
Oc1ccc(CNc2ccc(Cl)cc2)c2cccnc12	26	49	-2	-1	·	·
COc1ccc2cc(CCNC(=O)/C=C\c3ccc4c(c3)OCO4)c(=O)[nH]c2c1	8	7	12*	0	0	2
FC(F)(F)c1ccc(Cl)c(NC2=NCCCCC2)c1	3	11	6.1*	0	-1	-8
Clc1ccc(CSc2ncnc3nc[nH]c23)cc1	-4	10	6.6*	0	0	-5
COc1ccc(C)cc1NC(=O)Cc1c(C(=O)O)n(C)c2ccccc12	5	18	1	0	·	·
